Screening results deposited in PubChem BioAssay by several laboratories.
This is a sample that favours compounds with a hit; in the whole collection about 0.69% have one here.
Phagocytosis inh = inhibitors of macrophage phagocytosis, primary screen, imaging, J774A.1 cells, IgG beads. AID 1029, 2008. 110,000 tested, 0.07% active. J774A.1 macrophage IgG-bead phagocytosis. inhibition, % at 5 µM;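 active = inhibition above the mean of the plate negative controls plus 5 SD, cut at about 13% in these data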;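 also: phagocytic index as fraction of beads internalized from green versus red external bead signal; plate controls were DMSO negative control for no effect and cytochalasin-D positive control for full effect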
MRP1 act = H69AR viability gain despite doxorubicin, primary screen, MRP-1 activator project, H69AR cells, CellTiter-Glo. viability rescue. viability increase, % at 10 µM. AID 799, 2007. 140,000 tested, 0.61% active;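 active = viability gain under doxorubicin at or above a set limit, the compound median plus 3 SD, cut at about 4.7% in these data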;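 also: MRP-1 overexpressing cells given doxorubicin 25 µM after compound pretreatment; 18-22 h compound pretreatment then 72 h with doxorubicin before readout; 0% = doxorubicin-only wells and 100% = vehicle-treated cells without doxorubicin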
MRP reversal = reversal of MRP1-mediated doxorubicin resistance, primary screen, H69AR cells, doxorubicin co-treatment. H69AR cells + 2 uM doxorubicin, CellTiter-Glo, 72 h. differential viability (reversal), % at 10 µM. 85,000 tested, 0.04% active. AID 602, 2007;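 active = viability drop by adding the cancer drug above about 55%, with treated viability meeting a 40% cutoff, limit read from the data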;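 also: viability without doxorubicin minus viability with 2 µM doxorubicin for each compound; larger differential means the compound sensitizes cells more to doxorubicin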
Active calls of the source: *; . = no result shown; + = active, no number; [ ] = another dose, or the depositor's remark.

SMILES	Phagocytosis inh	MRP1 act	MRP reversal
CCN(CC)S(=O)(=O)c1cc(C(=O)OCC(=O)NC(=O)c2cccn2C)ccc1C	-3	0	.
COC(=O)c1ccc(CNC(=O)COC(=O)C23CC4CC(CC(C4)C2)C3)cc1	-5	2	.
OC(COCCOc1ccc(Br)cc1)CN1CCN(Cc2ccccc2)CC1 (centres undefined)	-1	5	.
COc1ccccc1N1CCN(C(=O)CCCN2C(=O)c3cccc4cccc(c34)C2=O)CC1	-12	1	.
CCOC(=O)c1ccc(NC(=O)COC(=O)c2cccc(Oc3ccccc3)c2)cc1	-3	0	.
CC1=C(C(=O)Nc2ccccc2)C(c2ccc(C)o2)N2C(=O)CSC2=N1 (centres undefined)	-1	11*	-3
O=C(NCc1ccc(Cl)cc1)C(=O)NCC(c1ccco1)N1CCOCC1 (centres undefined)	-15	9.1*	.
O=c1nc2s/c(=C\c3ccc(-c4ccccc4[N+](=O)[O-])o3)c(=O)n2nc1-c1ccccc1	-3	5.2*	.
Cc1cccc2cc(CN(Cc3ccco3)S(=O)(=O)c3ccc4c(c3)OCCO4)c(=O)[nH]c12	-2	11*	5
CC(=O)N1[C@H](Cc2ccccc2)C=C[C@]1(C)C(=O)NCc1ccccn1	.	-2	.
O=C(CSc1ncn[nH]1)Nc1ccc(Br)cc1F	0	7.0*	-10
Cc1csc(NC(=O)CCc2c(C)nc3cc(-c4ccc(Cl)cc4)nn3c2C)n1	.	0	.
NNC(=O)c1ccc(O)cc1O	-3	1	.
Nc1c(C(=O)NCc2ccccc2)nnn1Cc1ccccc1	0	0	6
CCC(/C=C1\Sc2ccc(OC)cc2N1CCO)=C\c1sc2ccc(OC)cc2[n+]1CCO	+[fluoresces]	-4	.
CCc1noc(C)c1C(=O)Nc1ncc(C)s1	2	0	21
Cc1ccc(NC(=O)CSc2nc(O)cc(=O)n2C)cc1	.	8.5*	-9
CCOC(=O)c1cccc(-n2c(-c3ccc(OC)cc3)nc3nc4ccccc4nc32)c1	.	-5	.
NC(=S)N/N=C/c1ccc(-c2cc(Cl)cc(Cl)c2)o1	-1	-1	-20
Cc1cc(C(=O)Nc2nnc(C(F)(F)F)s2)no1	3	5.5*	3
CCN=c1scc(C)n1/N=C/c1ccc(O)c(O)c1O	7	6.2*	.
COc1cccc(/C=N/NC(=O)CN2CC(c3ccccc3)CC2=O)c1OC (centres undefined)	-5	-1	.
Cc1ccc(-c2nnn(C(C)C(=O)N3c4ccccc4CCc4ccccc43)n2)cc1 (centres undefined)	.	3	13
COc1ccc(N2CCN(c3nc(Cl)nc(N4CCOCC4)n3)CC2)cc1	.	8.8*	-8
COCCN=c1scc(-c2cccs2)n1/N=C/c1ccc(O)c(O)c1O	-1	-5	.
SMILES	Phagocytosis inh	MRP1 act	MRP reversal
CC1CCc2c(C(=O)OCC(=O)Nc3cccc(S(=O)(=O)N4CCCCCC4)c3)csc2C1 (centres undefined)	-4	5.1*	.
CSc1ncccc1C(=O)Nc1nc2c(C)cccc2s1	-1	1	.
O=C1OC(Nc2cc(Br)cc3cccnc23)c2ccccc21 (centres undefined)	-6	-4	.
COC(=O)c1sc2nc(CN3CCN(c4ccc(OC)cc4)CC3)[nH]c(=O)c2c1C	-4	-2	.
COc1ccc(CNC(=O)CCSCc2cccc(Cl)c2)c(OC)c1	1	1	.
CCCCC(=O)NS(=O)(=O)c1ccc(N=NN2CCOCC2)cc1	-10	-3	.
O=C1NC(=O)C2(COC(c3ccncc3)OC2)S1 (centres undefined)	5	1	.
CS(=O)(=O)Nc1cccc(C2=NN(C(=O)c3ccccc3Cl)C(c3ccccc3O)C2)c1 (centres undefined)	-3	-2	.
O=C(COc1cccnc1[N+](=O)[O-])Nc1ccc2c(c1)OC(F)(F)O2	-9	5.5*	.
COC(=O)c1sc(S(=O)(=O)N2CCC(C(=O)O)CC2)c(C(=O)OC)c1C	-1	1	.
CC(C)(C)NC(=O)C(c1c[nH]c2ccccc12)N(C(=O)Cn1nnc(-c2ccc(Cl)cc2)n1)c1ccccc1F (centres undefined)	-6	-1	.
C=CCOc1ccc(CNc2ccc(NC(=O)CC(C)C)cc2)cc1OC	-4	18*	.
N#Cc1c(N)n(CCOC(=O)c2cccc(Br)c2)c2nc3ccccc3nc12	-1	5.7*	6
CC(C)c1nnc(NC(=O)CSc2ncn[nH]2)s1	2	4.8*	-9
CCCC(=O)c1ccc(N2CCOCC2)c(F)c1	-2	-2	.
CCCCS(=O)(=O)Nc1ccc(C)cn1	-12	-3	.
CCOC(=O)c1ccc(N2C(=O)c3n[nH]c(C)c3C2c2ccc(OC)cc2OC)cc1 (centres undefined)	.	9.4*	1
CCC1(C)Cc2c(sc3nnn(CC(=O)Nc4ccc(C)cc4)c(=O)c23)CO1 (centres undefined)	1	9.7*	.
Brc1ccc(-c2nc3ncccn3c2NC2CCCCC2)o1	0	-6	58*
Cn1nnnc1SCC(=O)Nc1nc(-c2ccccc2)c(-c2ccccc2)o1	3	-4	60*
CC(C)Cn1c2c(c(O)c(C(=O)Nc3nccs3)c1=O)CCCC2	.	5.7*	-13
Cc1cccc(C(=O)c2cnc3ccccc3c2-c2ccccc2)c1	1	5.0*	.
O=C(Nc1ccc2oc(=O)ccc2c1)c1cccnc1Cl	.	0	-4
Cc1nnc(SCC(=O)Nc2ccc(N3CCOCC3)cc2)n1-c1ccccc1	0	-3	1
COc1cccc(C2C(C(=O)c3sc(C)nc3C)=C(O)C(=O)N2CCN2CCOCC2)c1OC (centres undefined)	-1	0	-11
SMILES	Phagocytosis inh	MRP1 act	MRP reversal
CCOC(=O)/C(C#N)=C1\CCCN1CC(N)=S	0	-2	.
O=C(COc1nsnc1N1CCOCC1)N/N=C/c1ccccc1O	2	5.5*	.
COc1ccc(/C=C/C(=O)NC2CCCCCCC2)cc1S(=O)(=O)N1CCOCC1	.	-4	.
CCOC(=O)N1CCN(c2nc(-c3cccc(OC)c3)cc(C(F)(F)F)n2)CC1	-2	8.7*	26
Cc1ccc(NC2OC(CO)C(O)C(O)C2O)cc1 (centres undefined)	0	-1	-1
CC(=O)Nc1ccc(-n2c(C)c(C(C)=O)c(C(C)=O)c2C)cc1	-1	0	15
CS(=O)(=O)Nc1nnc(Cc2ccccc2)s1	.	7.9*	-10
Cc1cc(C)c(NC(=O)COc2ccccc2C(=O)Nc2ccc3c(c2)oc2ccccc23)c(C)c1	-1	-2	-8
CCc1nn2cc(C(=O)c3cc(Cl)ccc3O)cnc2c1-c1ccc(F)cc1	-10	-5	.
CCCCOc1ccc(NC(=S)Nc2cc(C)nc(SCCCC)n2)cc1	.	-2	.
CC(C)(Oc1ccc(Cl)cc1)C(=O)NC1=NN(c2ccccc2)C(=O)C1	-7	1	.
COc1cccc(Cn2nnc(C(=O)NCCc3ccc(Cl)cc3)c2N)c1	0	5	-13
O=C(Nc1cccc([N+](=O)[O-])c1)c1[nH]ncc1Cl	-1	6.1*	.
Cc1ccc(-c2ccc(/C=N/NC(=O)CN3CCCC3)o2)cc1Cl	1	-2	.
CCN(CC)C(=O)NC1CC(=O)N(c2ccc(OC)cc2)C1 (centres undefined)	-14	0	.
Cc1cccc(C(=O)NNC(=O)c2ccccc2)c1	-3	-2	.
